Experimental data reported in PubChem BioAssay AID2108 (National Center for Advancing Translational Sciences (NCATS), 2009).
Records with an inconclusive call do not appear. Calls come from the whole dose curve; as a rule, active = well fitted curve in the direction sought with a large enough effect; inconclusive = small, poorly fitted or top-dose-only effect, or effect the other way, or another doubt; inactive = no such curve, though single readings can be large or run the other way.

Each compound was assayed against Alpha-galactosidase A (Homo sapiens) (UniProt P06280) (assay: Confirmation of Inhibitors of Human alpha-Galactosidase Using Spleen Homogenate). Details: alpha-galactosidase enzyme activity; series mostly up to 56.2 µM; activity change: at the top concentration.
Alpha-galactosidase A (Homo sapiens), sequence (P06280 32-429 limits assumed): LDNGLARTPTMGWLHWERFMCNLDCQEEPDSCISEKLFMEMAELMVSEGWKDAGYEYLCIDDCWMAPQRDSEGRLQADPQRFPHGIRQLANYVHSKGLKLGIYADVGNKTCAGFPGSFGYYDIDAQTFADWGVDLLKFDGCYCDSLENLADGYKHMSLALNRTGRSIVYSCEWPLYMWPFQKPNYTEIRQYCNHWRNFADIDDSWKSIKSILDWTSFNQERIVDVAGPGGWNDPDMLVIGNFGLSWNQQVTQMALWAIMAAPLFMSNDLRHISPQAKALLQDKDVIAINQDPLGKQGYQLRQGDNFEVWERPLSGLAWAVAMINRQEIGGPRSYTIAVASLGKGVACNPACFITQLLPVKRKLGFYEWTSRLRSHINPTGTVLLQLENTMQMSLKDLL
In short: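 Human spleen homogenate (1 ug) with 1 mM 4-methylumbelliferyl-alpha-D-galactopyranoside in citrate-phosphate pH 5.0, 0.01% Tween-20, 37C 40 min; compounds 0.5 nM–58 uM final. Stopped at pH 10, fluorescence Ex 365/Em 440; AC50 from Hill fits.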
Note: 0% is about no effect.

Activity change, inactive:
NC(=O)NN=C1c2cc(S(=O)(=O)N3CCOCC3)ccc2-c2ccc(S(=O)(=O)N3CCOCC3)cc21 8.14%
CCOC(=O)C(CC)(CCC(=O)O)c1csc(Nc2ccc(C)cc2)n1 (stereo unspecified) 9.44% [at 23.6 µM]
O=C(COC(=O)c1ccccc1Br)NCCc1ccc(F)cc1 -1.68% [at 23.6 µM]
S=C(NCCc1ccccc1)N1CCn2cccc2C1c1ccncc1 (stereo unspecified) 0.147%
OC[C@H]1NC[C@H](O)[C@@H](O)[C@H]1O -7.1% [at 287 µM]
CN(C)N=C1c2cc(S(=O)(=O)N3CCOCC3)ccc2-c2ccc(S(=O)(=O)N3CCOCC3)cc21 9.04%
N#Cc1c(-c2ccccc2)nc(SCc2nc(N)nc(N3CCCCC3)n2)[nH]c1=O 6.63%
O=C1CC(N2CCN(c3cccc(C(F)(F)F)c3)CC2)C(=O)N1c1ccc(F)cc1 (stereo unspecified) -6.67% [at 23.6 µM]
COc1cc(-c2cc(N3C(=O)Nc4ccccc4N3O)n[nH]2)cc(OC)c1OC 6.53% [at 23.6 µM]
O=C(Nc1ccccc1)C1CCN(S(=O)(=O)c2ccccc2)CC1 11.6%
COc1cc(C2C(C(=O)c3ccco3)=C(O)C(=O)N2CC2CCCO2)ccc1O (stereo unspecified) -5.75%
CCNc1ccc(C2(O)C(=O)c3ccccc3C2=O)cc1 -1.5%
CC1(CCc2ccc3c(c2)OCO3)NC(=O)c2ccccc2N1 (stereo unspecified) -1.65% [at 23.6 µM]
Cc1sc(-c2cc3cc(Cl)ccc3oc2=O)nc1-c1ccccc1 10.1%
Cc1ccc2oc(C(=O)Nc3ccc(S(=O)(=O)N4CCCCC4C)cc3)cc(=O)c2c1 (stereo unspecified) -5.07%
O=S(=O)(c1ccc(-c2ccccc2)cc1)N1CCOCC1 11.5%
CC(=O)N1CCN(c2ccc(NCc3ccccc3)cc2)CC1 -8.48%
COc1ccc2nc3c(cc2c1)Cn1c-3nc2ccccc2c1=O 21%
COCCNc1c(-c2ccc(O)cc2)nc2ccc(Cl)cn12 -5.9%
CN(C)CC/C=C1/c2ccccc2Sc2c(O)cc(Cl)cc21 -10.2%
Cc1ccc(/C=N\Nc2nc3ccc(Cl)cc3[nH]2)o1 -0.392%
N#Cc1c(N2CCN(c3ccc(F)cc3)CC2)nc(N)c2c(N)nc3c(c12)CC(=O)N3C1CC1 -2.17%
CC(=O)N1CCN(c2ccc(NCc3ccc(C)cc3)cc2)CC1 -3.79%
O=S(=O)(c1ccc(Br)cc1)N1CCOCC1 9.71%
Nc1cccc(S(=O)(=O)N2CCOCC2)c1 10.9%
Cc1cccc2cc3c(NC(=O)c4ccccn4)nn(C)c3nc12 4.42% [at 23.6 µM]
C(=C\c1ccc2ccccc2n1)/c1ccc2c(c1)OCO2 22.9%
COc1ccc2cc(C#N)c(=O)oc2c1 -0.469%
O=C(c1ccccc1)N1CCN(C(=O)c2ccccc2)CC1 10.9%
O=S(=O)(c1ccc(F)cc1)N1CCOCC1 2.82%
Cn1c(-c2ccco2)nc2cc3ccccc3cc21 14.9% [at 23.6 µM]
Cc1c(Nc2c3ccccc3nc3ccccc23)c(=O)n(-c2ccccc2)n1C -1.1% [at 23.6 µM]
Cc1cccn2c(=O)c3cc(C#N)c(=NC(=O)c4cccs4)n(CCCOC(C)C)c3nc12 12.3% [at 23.6 µM]
Cc1ccccc1NC(=O)CC1c2ccccc2CC(C)(C)N1C (stereo unspecified) -2.65%
COc1cccc2cc(-c3nc4c(s3)CCc3ccccc3-4)c(=O)oc12 8.58%
Clc1ccc(Nc2ncnc3ccc(Br)cc23)cc1 -6.43% [at 23.6 µM]
